From PubChem BioAssay (NCATS)
A number with no mark means an inactive call. Inconclusive results are not listed. Entries that show only a call come without a potency. The source made the active and inactive calls. Unless noted, calls follow the shape of the dose curve; as a rule, active = well fitted curve in the direction sought with a large enough effect; inconclusive = small, poorly fitted or top-dose-only effect, or another doubt; inactive = no such curve, though single readings can be large; an effect the other way counts as inactive or inconclusive. Numbered stars: 1 amine (or outer) side, 2 acyl side, 3 side chain; on linkers, the order of the positions; unused ones are H or OH. Bridge positions count the residues as written; N and C are the ends. Square brackets hold non-standard residues; d marks the D form. Peptide text beside a SMILES is read from it. I, II: the chains in the order shown. Actinocin(9to1) = Cc1c2oc3c(C)ccc(C(=O)[*:1])c3nc-2c(C(=O)[*:2])c(N)c1=O; NMeV = CN[C@H](C(=O)O)C(C)C; Sar = CNCC(=O)O

Tests used:
[1] = biological target: 3',5'-cyclic-AMP phosphodiesterase 4B (Homo sapiens) (UniProt Q07343); assay: qHTS Assay for Inhibitors of PDE-IV (AID 607; active = well fitted activation curve with a large enough effect in the main read-out, with a control signal flat, not every such curve was filed as active)
How it was run: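 ACTOne HEK293 cells carry a modified cAMP-gated CNG channel and express endogenous PDE4; plated 1000 cells/well, compounds up to 22.9 uM final. Membrane-potential dye fluorescence (ex 535/em 590) was read; parental cells received 10 uM forskolin + 100 uM RO 20-1724.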

[2] = Cell Viability - Mesenchymal (AID 546); settings: mesenchymal cells viability, qHTS; activity change, negative = cytotoxicity: at 91.7 µM (top of the series);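 also: cells exposed to compound for 40 hours before reading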
How it was run: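 Human renal mesenchymal cells (glomerulus-derived), 1000 cells/well, 5 hr 37 °C pre-incubation; compound 40 hr, 37 °C; CellTiter-Glo, 20 min RT; luminescence; AC50 via Hill equation.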

[3] = Cellular Toxicity (caspase-3) HepG2 (AID 654);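 also: cells exposed to compound for 16 hours before reading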
How it was run: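 Caspase 3/7 activation in HepG2 is measured as rising luminescence after a 16 hr treatment at 37 °C. Values are scaled between DMSO basal and 100 uM tamoxifen, and AC50 is fitted with the Hill equation.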

[4] = Cellular Toxicity (caspase-3) Jurkat (AID 655);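 also: potency is read from the fitted curve at half-maximal effect; cells exposed to compound for 16 h at 37 °C before reading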
How it was run: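 Jurkat cells (5000/well) in complete medium exposed 16 h at 37 C; caspase-3/7 activity read by Caspase-Glo luminescence after 20 min at room temperature. Normalized to DMSO and 100 uM tamoxifen; AC50 from Hill fits.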

[5] = Cellular Toxicity (caspase-3) HUV-EC-C (AID 656)
How it was run: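 HUV-EC-C cells (1000/well) in complete medium, compound-treated 16 h at 37 °C; caspase-3/7 activity read by Caspase-Glo 3/7 luminescence. Normalized to DMSO (basal) and 100 uM tamoxifen (100%); AC50 from Hill-equation concentration-response fits.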

[6] = Cellular Toxicity (caspase-3) BJ (AID 658)
How it was run: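 qHTS, BJ fibroblasts, 1000 cells/well; 5 hr preincubation, 16 hr compound, 37 °C; Caspase-Glo 3/7 reagent, 1 hr RT; luminescence. DMSO = 0%, 10 uM staurosporine = 100%. Hill-equation AC50.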

[7] = Cellular Toxicity (caspase-3) MRC-5 (AID 659); settings: Potency: caspase-3 activation; also: potency is read from the fitted curve at half-maximal effect
How it was run: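 MRC-5 fibroblasts, 1500/well; 16 h cpd, 37 °C; Caspase-Glo 3/7, 1 h RT; lumi read. Norm: DMSO = 0%, 10 uM staurosporine = 100%. Hill-fit AC50 from qHTS conc-response.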

[8] = Cellular Toxicity (caspase-3) Mesangial (AID 660);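 also: cells exposed to compound for 16 h before the caspase read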
How it was run: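 Seed cells derived from normal human renal glomeruli, incubate 5 h, add compounds across concentrations and incubate 16 h at 37 °C. Caspase 3/7 activation is then quantified by luciferase light, with AC50 derived by Hill modeling.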

[9] = Cellular Toxicity (caspase-3) SK-N-SH (AID 661); also: potency is read from the fitted curve at half-maximal effect
How it was run: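 Cells were seeded and incubated 5 hr at 37 °C, dosed with compound over a concentration range for 16 hr, then given Caspase-Glo 3/7 reagent for 1 hr at room temperature before luminescence reading.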

[10] = Cellular Toxicity (caspase-3) H-4-II-E (AID 663); settings: Potency: caspase-3 activation; also: potency is read from the fitted curve at half-maximal effect
How it was run: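 H-4-II-E rat hepatoma, 1500 cells/well, 5 hr settle at 37 °C; compound 16 hr, 37 °C, complete medium; Caspase-Glo 3/7, 20 min RT; luminescence. DMSO = 0%, 100 uM tamoxifen = 100%; Hill-equation AC50.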

[11] = Cellular Toxicity (caspase-3) Hek293 (AID 664);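 also: cells exposed to compound for 16 h at 37 °C before readout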
How it was run: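 qHTS, HEK293 (human embryonic kidney), 16 h cpd exposure in complete medium. Caspase-3/7 activation = luminescence increase; normalized to DMSO/100 uM tamoxifen; Hill-fit AC50.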

[12] = Cellular Toxicity (caspase-3) N2a (AID 665); settings: Potency: caspase-3 activation;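 also: potency is read from the fitted curve at half-maximal effect; compound exposure lasted 16 h at 37 °C before readout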
How it was run: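 Caspase-3/7 activation, measured as increased luminescence from aminoluciferin release, is quantified in mouse N2a cells exposed to compounds for 16 h. Values are normalized to DMSO and 10 uM staurosporine, with AC50 derived by Hill modelling.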

[13] = Cellular Toxicity (caspase-3) NIH 3T3 (AID 666);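 also: potency is read from the fitted curve at half-maximal effect; caspase signal read after 16 h compound exposure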
How it was run: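 Cells were plated at 1000 per well and incubated 5 hr at 37°C, then compound was added for 16 hr. Caspase-Glo 3/7 reagent followed for 20 min at room temperature before luminescence was read.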

[14] = biological target: Cytochrome P450 3A4 (Homo sapiens) (UniProt P08684); assay: qHTS Assay for Activators of Cytochrome P450 3A4 (AID 885); also: nearly all actives have a fitted effect of over 65% in size; also: potency is read from the fitted curve at half-maximal effect
How it was run: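 CYP3A4 activity: Luciferin-PPXE O-dealkylation, 25uM substrate, 200mM KPO4, RT throughout. Read-out is luciferase luminescence; higher values reflect activation.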

[15] = biological target: Guanine nucleotide-binding protein G(i) subunit alpha-1 (Homo sapiens) (UniProt P63096); assay: qHTS Assay for Inhibitors of RGS12 GoLoco Motif Activity (Green Fluorophore) (AID 879);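 also: negative values mean loss of peptide binding seen as reduced polarization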
How it was run: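 A drop in FITC polarization marked displacement of the FITC-tagged RGS12 GoLoco peptide (10 nM) from Gαi1 (50 nM). Compounds were incubated 10 min at room temperature in Tris pH 7.5 buffer containing 150 mM NaCl, 0.1 mM GDP and 0.05% NP40; unlabeled peptide titration served as control.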

[16] = biological target: Cytochrome P450 3A4 (Homo sapiens) (UniProt P08684); assay: qHTS Assay for Inhibitors and Substrates of Cytochrome P450 3A4 (AID 884); also: nearly all actives have a fitted effect of over 50% in size; also: potency is read from the fitted curve at half-maximal effect
How it was run: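 Luminescent readout of luciferin produced by CYP3A4 (20 nM) dealkylation of Luciferin-PPXE, 25 uM (its KM). NADPH-driven reaction ran 60 min at RT after 10 min compound preincubation; data scaled to 57 uM ketoconazole as 100% inhibition.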

[17] = biological target: Cytochrome P450 2D6 (Homo sapiens) (UniProt P10635); assay: qHTS Assay for Inhibitors and Substrates of Cytochrome P450 2D6 (AID 891); also: nearly all actives have a fitted effect of over 60% in size; also: potency is read from the fitted curve at half-maximal effect;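 as to activity change, negative = inhibition: luciferin methyl ether substrate demethylated by CYP2D6 with NADPH regeneration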
How it was run: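 Luminescent read-out of luciferin formed by 5 nM human CYP2D6 demethylating 30 uM Luciferin-ME EGE (Km level) over 60 min at room temperature after NADPH regeneration addition. Data normalized to full inhibition by 1.43 uM quinidine.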

[18] = biological target: Cytochrome P450 2C9 (Homo sapiens) (UniProt P11712); assay: qHTS Assay for Inhibitors and Substrates of Cytochrome P450 2C9 (AID 883); also: nearly all actives have a fitted effect of over 60% in size
How it was run: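 10nM CYP2C9 + 100uM Luciferin-H (=KM), 25mM KPO4; cpd 10 min 37C; NADPH regen, 60 min 37C; stop/detect with P450 Glo-Buffer 20 min; luminescence. Norm. to 57uM sulphaphenazole as full inhibition.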

Chain of Cytochrome P450 3A4 (Homo sapiens) (P08684 whole entry, looked up): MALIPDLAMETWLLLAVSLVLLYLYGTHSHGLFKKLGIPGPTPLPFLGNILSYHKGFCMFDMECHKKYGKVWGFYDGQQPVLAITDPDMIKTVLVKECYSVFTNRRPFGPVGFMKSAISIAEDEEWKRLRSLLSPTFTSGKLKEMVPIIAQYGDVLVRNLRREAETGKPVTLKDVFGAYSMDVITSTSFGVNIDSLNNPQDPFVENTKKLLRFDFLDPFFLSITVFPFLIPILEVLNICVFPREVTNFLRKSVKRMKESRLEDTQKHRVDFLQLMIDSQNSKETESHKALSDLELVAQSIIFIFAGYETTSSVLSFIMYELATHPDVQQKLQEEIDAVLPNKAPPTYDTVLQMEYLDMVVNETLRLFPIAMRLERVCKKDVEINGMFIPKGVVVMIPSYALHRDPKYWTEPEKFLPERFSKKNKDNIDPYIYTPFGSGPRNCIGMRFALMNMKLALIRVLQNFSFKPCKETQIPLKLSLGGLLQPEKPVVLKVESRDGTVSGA
Chain of Cytochrome P450 2D6 (Homo sapiens) (P10635 whole entry, looked up): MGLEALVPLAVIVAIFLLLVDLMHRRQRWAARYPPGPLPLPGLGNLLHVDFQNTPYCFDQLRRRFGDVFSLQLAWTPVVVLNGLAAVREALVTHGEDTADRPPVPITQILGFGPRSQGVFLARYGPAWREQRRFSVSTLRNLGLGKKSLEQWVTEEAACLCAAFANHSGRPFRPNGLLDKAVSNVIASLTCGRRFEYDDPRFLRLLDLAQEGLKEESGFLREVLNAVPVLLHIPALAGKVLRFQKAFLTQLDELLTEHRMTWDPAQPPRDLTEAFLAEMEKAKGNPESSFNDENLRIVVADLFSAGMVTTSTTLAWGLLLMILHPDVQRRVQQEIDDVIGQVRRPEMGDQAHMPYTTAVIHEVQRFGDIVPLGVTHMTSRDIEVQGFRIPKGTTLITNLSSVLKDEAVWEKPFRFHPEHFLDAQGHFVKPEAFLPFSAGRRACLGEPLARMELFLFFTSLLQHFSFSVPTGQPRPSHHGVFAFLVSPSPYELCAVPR
Chain of 3',5'-cyclic-AMP phosphodiesterase 4B (Homo sapiens) (Q07343 whole entry, looked up): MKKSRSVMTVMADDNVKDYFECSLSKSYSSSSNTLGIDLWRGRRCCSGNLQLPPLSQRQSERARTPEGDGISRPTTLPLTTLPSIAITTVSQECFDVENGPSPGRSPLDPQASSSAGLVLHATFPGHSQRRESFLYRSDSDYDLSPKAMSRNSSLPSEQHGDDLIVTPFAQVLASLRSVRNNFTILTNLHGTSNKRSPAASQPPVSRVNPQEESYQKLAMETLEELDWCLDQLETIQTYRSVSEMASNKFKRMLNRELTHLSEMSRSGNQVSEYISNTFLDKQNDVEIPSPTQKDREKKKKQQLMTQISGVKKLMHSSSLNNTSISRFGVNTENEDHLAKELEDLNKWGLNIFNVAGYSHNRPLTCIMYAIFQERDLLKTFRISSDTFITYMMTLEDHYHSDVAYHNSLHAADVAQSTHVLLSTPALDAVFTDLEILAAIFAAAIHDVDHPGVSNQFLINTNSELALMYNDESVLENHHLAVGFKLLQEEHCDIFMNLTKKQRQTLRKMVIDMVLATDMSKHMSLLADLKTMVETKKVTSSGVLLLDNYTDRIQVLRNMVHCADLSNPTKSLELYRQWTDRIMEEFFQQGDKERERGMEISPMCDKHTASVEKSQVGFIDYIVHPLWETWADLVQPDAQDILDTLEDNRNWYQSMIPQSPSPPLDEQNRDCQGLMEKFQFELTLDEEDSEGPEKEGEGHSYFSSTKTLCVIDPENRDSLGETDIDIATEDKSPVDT
Chain of Cytochrome P450 2C9 (Homo sapiens) (P11712 whole entry, looked up): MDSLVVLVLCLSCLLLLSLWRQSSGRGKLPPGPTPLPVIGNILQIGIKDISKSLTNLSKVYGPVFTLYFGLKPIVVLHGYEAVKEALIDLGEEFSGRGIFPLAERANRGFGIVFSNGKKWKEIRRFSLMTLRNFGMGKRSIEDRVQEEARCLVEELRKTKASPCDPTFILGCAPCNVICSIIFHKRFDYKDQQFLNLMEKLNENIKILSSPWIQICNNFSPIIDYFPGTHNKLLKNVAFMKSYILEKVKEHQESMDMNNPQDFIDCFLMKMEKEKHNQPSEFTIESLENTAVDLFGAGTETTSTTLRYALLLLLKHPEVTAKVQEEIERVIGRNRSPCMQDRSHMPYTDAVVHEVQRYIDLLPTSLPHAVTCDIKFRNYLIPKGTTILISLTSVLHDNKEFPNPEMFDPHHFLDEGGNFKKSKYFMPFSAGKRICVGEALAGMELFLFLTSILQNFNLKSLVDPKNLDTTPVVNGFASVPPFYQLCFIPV
Chain of Guanine nucleotide-binding protein G(i) subunit alpha-1 (Homo sapiens) (P63096 whole entry, looked up): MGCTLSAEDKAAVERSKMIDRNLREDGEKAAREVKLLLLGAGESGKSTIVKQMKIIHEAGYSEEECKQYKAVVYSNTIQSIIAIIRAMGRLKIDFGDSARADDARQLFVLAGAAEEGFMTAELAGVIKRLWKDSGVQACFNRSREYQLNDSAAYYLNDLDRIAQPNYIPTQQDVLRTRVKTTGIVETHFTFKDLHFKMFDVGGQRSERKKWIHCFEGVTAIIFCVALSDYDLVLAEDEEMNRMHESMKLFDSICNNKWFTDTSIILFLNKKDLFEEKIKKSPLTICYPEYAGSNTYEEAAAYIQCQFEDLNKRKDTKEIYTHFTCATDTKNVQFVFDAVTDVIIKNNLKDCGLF

SMILES: CCCCOc1ccc(OCCCN2CCOCC2)cc1
- outcome [1]: inactive

SMILES: Cc1c2oc3c(C)ccc(C(=O)N[C@@H]4C(=O)N[C@H](C(C)C)C(=O)N5CCC[C@H]5C(=O)N(C)CC(=O)N(C)[C@@H](C(C)C)C(=O)O[C@@H]4C)c3nc-2c(C(=O)N[C@@H]2C(=O)N[C@H](C(C)C)C(=O)N3CCC[C@H]3C(=O)N(C)CC(=O)N(C)[C@@H](C(C)C)C(=O)O[C@@H]2C)c(N)c1=O (I: T[dV]P[Sar][NMeV] / II: T[dV]P[Sar][NMeV]; ester I:1-I:C, II:1-II:C; linker I:N-II:N via Actinocin(9to1))
- activity change, negative = cytotoxicity [2]: -18.7%
- Potency [3]: inactive
- Potency [4]: 3.98 nM (active)
- outcome [5]: inactive
- outcome [6]: inactive
- Potency [7]: inactive
- outcome [8]: inactive
- Potency [9]: 15.8 nM (active)
- Potency [10]: 126 nM (active)
- outcome [11]: inactive
- Potency [12]: 7.94 nM (active)
- Potency [13]: 25.1 nM (active)
- Potency [14]: inactive

SMILES: CC(C)COC(=O)OCN1C(=O)CN(CCN2CC(=O)N(COC(=O)OCC(C)C)C(=O)C2)CC1=O
- outcome [1]: inactive
- outcome [15]: inactive

SMILES: CN1CCN(C(c2ccccc2)c2ccccc2)CC1
- outcome [1]: inactive
- Potency [16]: inactive

SMILES: O=C(CCCN1CCC(O)(c2ccc(Br)cc2)CC1)c1ccc(F)cc1
- outcome [1]: inactive
- Potency [16]: inactive
- Potency [14]: 10000 nM (active)
- Potency [17]: 3980 nM (active)

SMILES: O=C1c2ccccc2C(=O)C1c1ccccc1
- outcome [1]: inactive
- Potency [14]: inactive

SMILES: CN1[C@@H]2CC[C@H]1CC(OC(=O)c1c[nH]c3ccccc13)C2 (stereo partly specified)
- outcome [1]: inactive
- outcome [15]: inactive

SMILES: CCCn1c(=O)[nH]c(=O)c2[nH]cnc21
- outcome [1]: inactive
- outcome [15]: inactive
- Potency [18]: inactive
- Potency [16]: inactive
- Potency [17]: inactive

SMILES: Nc1nc2ncc(CNc3ccc(C(=O)N[C@@H](CCC(=O)O)C(=O)O)cc3)nc2c(=O)[nH]1
- outcome [1]: inactive
- Potency [16]: inactive

SMILES: Cc1c(N(C)CS(=O)(=O)O)c(=O)n(-c2ccccc2)n1C
- outcome [1]: inactive
- Potency [16]: inactive

SMILES: O=C1CCC(c2ccc(-n3ccnc3)cc2)=NN1
- outcome [1]: inactive
- outcome [15]: inactive
- Potency [16]: 1580 nM (active)
- Potency [14]: inactive
- Potency [17]: 2510 nM (active)

SMILES: Oc1cc(O)c2c(c1)O[C@H](c1ccc(O)c(O)c1)[C@H](O)C2
- outcome [1]: inactive
- outcome [15]: inactive
- Potency [14]: inactive

SMILES: Cc1ccnc(NS(=O)(=O)c2ccc(N)cc2)n1
- outcome [1]: inactive
- Potency [18]: inactive
- Potency [16]: inactive

SMILES: C[N+]1(CCCCC[N+]2(C)CCCC2)CCCC1
- outcome [1]: inactive
- outcome [15]: inactive

SMILES: CCN(CC)C(=O)N1CCN(C)CC1
- outcome [1]: inactive
- Potency [16]: inactive

SMILES: Nc1cc(Cl)c(NC2=NCCN2)c(Cl)c1
- outcome [1]: inactive
- outcome [15]: inactive

SMILES: COc1cccc2c1C(=O)c1c(O)c3c(c(O)c1C2=O)C[C@@](O)(C(C)=O)C[C@@H]3O[C@H]1C[C@H](N)[C@H](O)[C@H](C)O1
- outcome [1]: inactive
- Potency [4]: 5.01 nM (active)
- outcome [5]: inactive
- Potency [7]: 31600 nM (active)
- Potency [9]: 126 nM (active)
- Potency [10]: 12600 nM (active)
- Potency [12]: 3980 nM (active)
- Potency [13]: 31600 nM (active)
- Potency [14]: inactive
- Potency [17]: inactive

SMILES: C1CCc2nnnn2CC1
- outcome [1]: inactive
- outcome [15]: inactive
- Potency [16]: inactive

SMILES: O=C(COc1ccc(Cl)cc1)N1CCN(Cc2ccc3c(c2)OCO3)CC1
- outcome [1]: inactive
- Potency [14]: inactive
- Potency [17]: 199 nM (active)

SMILES: N[C@@H](Cc1cnc[nH]1)C(=O)O
- outcome [1]: inactive
- outcome [15]: inactive
- Potency [14]: inactive

SMILES: CCOC(=O)n1ccn(C)c1=S
- outcome [1]: inactive
- Potency [16]: inactive

SMILES: COc1cc(NS(C)(=O)=O)ccc1Nc1c2ccccc2nc2ccccc12
- outcome [1]: inactive
- outcome [15]: inactive
- Potency [18]: inactive
- Potency [14]: inactive

SMILES: COc1c(C)c2c(c(O)c1C/C=C(\C)CCC(=O)O)C(=O)OC2
- outcome [1]: inactive
- Potency [18]: inactive
- Potency [14]: inactive
- Potency [17]: inactive

SMILES: CNCCC=C1c2ccccc2CCc2ccccc21
- outcome [1]: inactive
- outcome [15]: inactive
- activity change, negative = inhibition [18]: -6.44% [at 11.4 µM]
- Potency [14]: inactive
- Potency [17]: 3160 nM (active)
